Assay results: PubChem BioAssay (EPA / NIEHS)
Values joined by “and” are separate entries in the source; they are usually repeats but may differ in a detail not shown here. Equal values may be shown once. Inconclusive results are not listed. Active and inactive are the calls of the source. Rule for the calls: active = hit-call score of the fitted dose curve at least 0.9, where 1 is the maximum; inconclusive = response in the unintended direction; inactive = score below 0.9.

System: not listed separately
Experiment: ATG_XTT_Cytotoxicity: Cytotoxicity Assessment in the Attagene TRANS-FACTORIAL HepG2 Assay (AID 2283584);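 for AC50: XTT signal for cell number as viability in transfected HepG2 cells; cells exposed to compound for 24 h before reading; active means loss of viability signal versus DMSO baseline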
Summary of the method: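 Transfect HepG2 with GAL4-UAS reporter units, dose compound, incubate 24 h, then measure viable cell number by XTT. Fit concentration response against DMSO baseline.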

Row | Structure (SMILES) | outcome | AC50
1 | COC(=O)c1ccc(C)cc1 | inactive | –
2 | CCC(=O)/C=C/C1C(C)=CCCC1(C)C (centres undefined) | inactive | –
3 | OCCN1CCNCC1 | inactive | –
4 | C=C(C)C(=O)NCCCN(C)C | inactive | –
5 | Cc1ccc2ccccc2n1 | inactive | –
6 | C=C[Si](OCC)(OCC)OCC | inactive | –
7 | COc1ccc(O)cc1 | inactive | –
8 | CO[Si](CCCn1c(=O)n(CCC[Si](OC)(OC)OC)c(=O)n(CCC[Si](OC)(OC)OC)c1=O)(OC)OC | inactive | –
9 | CC1CCC(C(C)CS)CC1S (centres undefined) | – | 152 µM (active)
10 | CCCCCC(=O)OCCc1ccccc1 | inactive | –
11 | CC1(C)C(=O)N(Br)C(=O)N1Cl | inactive | –
12 | CCCCCCCCCCCCN(CCCCCCCCCCCC)CCCCCCCCCCCC | inactive | –
13 | C/C=C(\C)C(=O)OCc1ccccc1 | inactive | –
14 | NCCOCCO | inactive | –
15 | O=C(O)c1cn(-c2ccc(F)cc2)c2cc(N3CCNCC3)c(F)cc2c1=O | inactive | –
16 | C=COCCOCCOCCOC=C | inactive | –
17 | CC(=O)c1c(C)cc(C(C)(C)C)cc1C | inactive | –
18 | OC[C@H]1O[C@H](O[C@]2(CCl)O[C@H](CCl)[C@@H](O)[C@@H]2O)[C@H](O)[C@@H](O)[C@H]1Cl | inactive | –
19 | COc1ccc(NC(=O)CC(C)=O)cc1 | inactive | –
20 | CCCCCCOC(=O)CCCCC | inactive | –
21 | CCCc1ccccc1O | inactive | –
22 | CCO[Si](CCCS)(OCC)OCC | inactive | –
23 | CC(C)(N)CO | inactive | –
24 | C=CC(=O)NCOCC(C)C | inactive | –
25 | C=CC[N+](C)(C)CC=C | inactive | –
26 | CCCCCCCCCCCCCCCC(=O)OC[C@H](O)[C@H]1OC(=O)C(O)=C1O | inactive | –
27 | COc1ccc(OC)c(OC)c1 | inactive | –
28 | CC(=O)OCCC(C)CC(C)(C)C (centres undefined) | inactive | –
29 | Sc1nc(S)nc(S)n1 | inactive | –

System: not listed separately
Experiment: TOX21_p53_BLA_p2_viability: Viability Assessment in the Tox21 HCT-116 p53 Agonism Beta-lactamase Assay, Phase 2 (AID 2283591);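 note: compound exposure lasted 16 h at 37 °C; actives lower the ATP signal meaning cytotoxicity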
Summary of the method: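 HCT-116 p53-bla cells (4000/well) rested 5 h at 37C, then received compounds in DMSO (217-fold dilution) for 16 h at 37C, 5% CO2. After the CCF4 read, CellTiter-Glo was added; ATP luminescence was read after 30 min at room temperature.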

Row | Structure (SMILES) | outcome
30 | CC(=O)O[C@]1(C(C)=O)CC[C@H]2[C@@H]3C[C@H](C)C4=CC(=O)CC[C@]4(C)[C@H]3CC[C@@]21C | inactive
31 | CN(C)CCCN | inactive
32 | OC1OC[C@@H](O)[C@H](O)[C@H]1O (some centres undefined) | inactive
33 | COC(C)CCO (centres undefined) | inactive
34 | O=C(OCc1ccccc1)C(=O)OCc1ccccc1 | inactive
35 | Nc1ccc(S(N)(=O)=O)cc1 | inactive
36 | O=Nc1ccc(Nc2ccccc2)cc1 | inactive

Target: Cellular tumor antigen p53 (Homo sapiens) (UniProt P04637)
Experiment: TOX21_p53_BLA_p2_ratio: Tox21 HCT-116 p53 Agonism Beta-lactamase Assay, Ratio, Phase 2 (AID 2283592)
Summary of the method: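 Cleaved-to-uncleaved substrate ratio (460 vs 530 nm) measured in HCT116 cells with an inducible beta-lactamase reporter linked to p53 activity. Compounds incubated 16 h at 37C before 2 h room-temperature CCF4-AM loading.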

Chain of Cellular tumor antigen p53 (Homo sapiens) (P04637 whole entry, looked up): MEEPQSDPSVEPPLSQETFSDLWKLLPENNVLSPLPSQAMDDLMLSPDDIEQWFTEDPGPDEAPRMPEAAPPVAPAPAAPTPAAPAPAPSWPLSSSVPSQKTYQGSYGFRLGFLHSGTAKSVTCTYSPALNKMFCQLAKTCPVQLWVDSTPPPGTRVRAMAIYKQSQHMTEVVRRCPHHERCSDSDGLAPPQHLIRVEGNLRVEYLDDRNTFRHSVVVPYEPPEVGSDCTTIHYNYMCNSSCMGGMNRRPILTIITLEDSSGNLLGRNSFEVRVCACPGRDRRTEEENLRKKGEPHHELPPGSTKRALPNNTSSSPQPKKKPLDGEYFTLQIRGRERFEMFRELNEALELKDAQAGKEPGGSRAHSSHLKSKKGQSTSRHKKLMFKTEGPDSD

Row | Structure (SMILES) | outcome | AC50
37 | COC(=O)c1ccc(C)cc1 | inactive | –
38 | CCC(=O)/C=C/C1C(C)=CCCC1(C)C (centres undefined) | inactive | –
39 | OCCN1CCNCC1 | inactive | –
40 | C=C(C)C(=O)NCCCN(C)C | inactive | –
41 | Cc1ccc2ccccc2n1 | inactive | –
42 | CC(=O)O[C@]1(C(C)=O)CC[C@H]2[C@@H]3C[C@H](C)C4=CC(=O)CC[C@]4(C)[C@H]3CC[C@@]21C | inactive | –
43 | COc1ccc(O)cc1 | inactive | –
44 | CO[Si](CCCn1c(=O)n(CCC[Si](OC)(OC)OC)c(=O)n(CCC[Si](OC)(OC)OC)c1=O)(OC)OC | inactive | –
45 | CC1CCC(C(C)CS)CC1S (centres undefined) | inactive | –
46 | CCCCCC(=O)OCCc1ccccc1 | inactive | –
47 | CC1(C)C(=O)N(Br)C(=O)N1Cl | inactive | –
48 | CCCCCCCCCCCCN(CCCCCCCCCCCC)CCCCCCCCCCCC | inactive | –
49 | CN(C)CCCN | inactive | –
50 | OC1OC[C@@H](O)[C@H](O)[C@H]1O (some centres undefined) | inactive | –
51 | C/C=C(\C)C(=O)OCc1ccccc1 | inactive | –
52 | NCCOCCO | inactive | –
53 | O=C(O)c1cn(-c2ccc(F)cc2)c2cc(N3CCNCC3)c(F)cc2c1=O | inactive | –
54 | C=COCCOCCOCCOC=C | inactive | –
55 | CC(=O)c1c(C)cc(C(C)(C)C)cc1C | inactive | –
56 | OC[C@H]1O[C@H](O[C@]2(CCl)O[C@H](CCl)[C@@H](O)[C@@H]2O)[C@H](O)[C@@H](O)[C@H]1Cl | inactive | –
57 | O=C(OCc1ccccc1)C(=O)OCc1ccccc1 | inactive | –
58 | COc1ccc(NC(=O)CC(C)=O)cc1 | inactive | –
59 | CCCCCCOC(=O)CCCCC | inactive | –
60 | CCCc1ccccc1O | inactive | –
61 | CC(C)(N)CO | inactive | –
62 | Nc1ccc(S(N)(=O)=O)cc1 | inactive | –
63 | C=CC[N+](C)(C)CC=C | inactive | –
64 | CCCCCCCCCCCCCCCC(=O)OC[C@H](O)[C@H]1OC(=O)C(O)=C1O | inactive | –
65 | CC(=O)OCCC(C)CC(C)(C)C (centres undefined) | inactive | –
66 | O=Nc1ccc(Nc2ccccc2)cc1 | – | 46 µM (active) and 46.3 µM (active)

System: not listed separately
Experiment: TOX21_p53_BLA_p3_viability: Viability Assessment in the Tox21 HCT-116 p53 Agonism Beta-lactamase Assay, Phase 3 (AID 2283593);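 note: cells exposed to compound for 16 h before reading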
Summary of the method: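 HCT-116 cells (4000/well) rested 5 h at 37C, then got DMSO compounds by pin tool (217-fold dilution) for 16 h at 37C, 5% CO2. After the bla read, CellTiter-Glo was added and luminescence read at 30 min, room temperature.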

Row | Structure (SMILES) | outcome | AC50
67 | COC(=O)c1ccc(C)cc1 | inactive | –
68 | CCC(=O)/C=C/C1C(C)=CCCC1(C)C (centres undefined) | inactive | –
69 | OCCN1CCNCC1 | – | 82.8 µM (active)
70 | C=C(C)C(=O)NCCCN(C)C | inactive | –
71 | Cc1ccc2ccccc2n1 | inactive | –
72 | C=C[Si](OCC)(OCC)OCC | inactive | –
73 | COc1ccc(O)cc1 | inactive | –
74 | CO[Si](CCCn1c(=O)n(CCC[Si](OC)(OC)OC)c(=O)n(CCC[Si](OC)(OC)OC)c1=O)(OC)OC | inactive | –
75 | CC1CCC(C(C)CS)CC1S (centres undefined) | inactive | –
76 | CCCCCC(=O)OCCc1ccccc1 | inactive | –
77 | CC1(C)C(=O)N(Br)C(=O)N1Cl | inactive | –
78 | CCCCCCCCCCCCN(CCCCCCCCCCCC)CCCCCCCCCCCC | inactive | –
79 | C/C=C(\C)C(=O)OCc1ccccc1 | inactive | –
80 | NCCOCCO | inactive | –
81 | O=C(O)c1cn(-c2ccc(F)cc2)c2cc(N3CCNCC3)c(F)cc2c1=O | inactive | –
82 | CC(=O)c1c(C)cc(C(C)(C)C)cc1C | inactive | –
83 | OC[C@H]1O[C@H](O[C@]2(CCl)O[C@H](CCl)[C@@H](O)[C@@H]2O)[C@H](O)[C@@H](O)[C@H]1Cl | inactive | –
84 | COc1ccc(NC(=O)CC(C)=O)cc1 | inactive | –
85 | CCCCCCOC(=O)CCCCC | inactive | –
86 | CCCc1ccccc1O | inactive | –
87 | CCO[Si](CCCS)(OCC)OCC | inactive | –
88 | CC(C)(N)CO | inactive | –
89 | C=CC(=O)NCOCC(C)C | inactive | –
90 | C=CC[N+](C)(C)CC=C | inactive | –
91 | CCCCCCCCCCCCCCCC(=O)OC[C@H](O)[C@H]1OC(=O)C(O)=C1O | inactive | –
92 | COc1ccc(OC)c(OC)c1 | inactive | –
93 | CC(=O)OCCC(C)CC(C)(C)C (centres undefined) | inactive | –
94 | Sc1nc(S)nc(S)n1 | inactive | –
